Experimental data: PubChem BioAssay AID720579 (National Center for Advancing Translational Sciences (NCATS), 2013)
Out of some 310,000 compounds screened, about 1,900 (0.61%) were called active. Roughly 8% stayed inconclusive and do not appear here. Many of the other results were omitted from the sample, so actives are more common in it than they were. A number with no mark means an inactive call. Calls follow the shape of the full dose curve; tested in A549 cells.

Experiment: qHTS for Stage-Specific Inhibitors of Vaccinia Orthopoxvirus: mCherry Reporter Primary qHTS; also: nearly all actives have a fitted effect of over 35% in size
Settings: Vaccinia virus mCherry reporter infection, fluorescence; series mostly up to 36.5 µM; activity change, negative = inhibition: at the top concentration
% is scaled to controls: 0 for no effect and ±100 for the full control effect; potency is read from the fitted curve at half-maximal effect.

Row | SMILES | activity change, negative = inhibition | Potency | outcome
1 | CCCCCCN1CCN(C2CN(Cc3cn(CCCCCC)nn3)S(=O)(=O)C2)CC1 (stereo not given) | -6.2% | – | –
2 | CC=CCn1c(SCCCc2ccccc2)nc2c1c(=O)[nH]c(=O)n2C | – | – | inactive
3 | Cc1cc(Cl)ccc1-c1nc(NCCN(C)C)nc2ccsc12 | 11.6% | – | –
4 | SCc1nc2ccc(Cl)cc2[nH]1 | -20.9% | – | –
5 | CN1CCN(c2ccc3c(c2)OC[C@H](Cc2ccccc2)NS3(=O)=O)CC1 | 32.8% | – | –
6 | O=C(NCCOc1ccccc1)c1ccccc1F | -10.6% | – | –
7 | CC(C)C1CCN(C(=O)C2CCC(=O)N(C3CCCCCC3)C2)CC1 (stereo not given) | -22.2% | – | –
8 | Cc1ccc(SCc2c(C(=O)N/N=C/C3CC=CCC3)nnn2-c2nonc2N)cc1 (stereo not given) | -18.1% | – | –
9 | CN(C)C(CNC(=O)c1cccc(S(=O)(=O)N2CCc3ccccc3C2)c1)c1ccccc1 (stereo not given) | – | – | inactive
10 | CCN(CC)S(=O)(=O)c1cc(C(=O)Nc2cc(S(=O)(=O)N3CCOCC3)ccc2N2CCCC2)ccc1F | -3.76% | – | –
11 | COc1ccc(C(=O)C(OP(=O)(OC)OC)c2ccccc2OC)cc1 (stereo not given) | -25.3% | – | –
12 | Cc1ccc(CNC(=O)CSC2=Nc3ccccc3C3=NC(C)C(=O)N23)cc1 (stereo not given) | -17.4% | – | –
13 | COc1cc(C)c(CN2CCN(C(=O)CCC(=O)c3ccc(C)s3)CC2)cc1OC | -4.2% | – | –
14 | CCCCn1nnnc1C(c1cccc(OC)c1OC)N1CCN(C/C=C/c2ccccc2)CC1 (stereo not given) | 33.4% | – | –
15 | C/C(=N\NC(=O)Cc1ccc(Cl)cc1)c1ccccn1 | – | 5.01 µM (active) | –
16 | CCCCCCCCN1C(=O)[C@H](CC(=O)NCC23CC4CC(CC(C4)C2)C3)C[C@@]2(C(=O)OC)CCCCC=C12 | 8.61% | – | –
17 | CC1=C(C(=O)Nc2ccccc2)SCCO1 | – | – | inactive
18 | O=C(CSc1cccc2cccnc12)N/N=C/c1cccnc1 | – | 11.2 µM (active) | –
19 | CN1CCN(c2ccc(NC(=O)c3ccccc3)cc2)CC1 | – | – | inactive
20 | CN1OC[C@@H]2CN(C(=O)c3ccc(-c4ccccc4)cc3)[C@H](c3ccc(-c4cccc(F)c4)cc3)C[C@@H]21 | -2.21% | – | –
21 | COc1ccc(C(=O)Oc2cc(/C=N/NS(=O)(=O)c3ccc(C)cc3)ccc2OC)cc1 | -0.0272% | – | –
22 | O=C(NCc1cccc(C(F)(F)F)c1)c1ccc2sc(COCCO)nc2c1 | 21.2% | – | –
23 | COC(=O)N/N=C/c1ccc(/C=N/NC(=O)OC)cc1 | -8.87% | – | –
24 | CC(=O)NCCNC(=O)c1cc(-c2cccc3ccccc23)nc2ccccc12 | -12.7% | – | –

Row | SMILES | activity change, negative = inhibition | Potency | outcome
25 | COc1ccc2c(c1O)-c1cccc3c1[C@@H](C2)N(C)CC3 | -17.5% | – | –
26 | COC(=O)c1ccc(NCc2cc(O)ccc2O)cc1 | – | 10 µM (active) | –
27 | O=C(CCCN1C(=O)/C(=C/c2cccs2)SC1=S)Nc1ccc(O)cc1 | – | 10 µM (active) | –
28 | Cn1nccc1CNC(=O)c1ccnn1C | -16.4% | – | –
29 | CCOC(=O)c1ccccc1C(=O)N1CCOCCOCCOCC1 | – | – | inactive
30 | CC(C)c1cc(C(=O)NC2CCCCCC2)c2ccccc2n1 | -3.55% | – | –
31 | Cc1c(CCO)sc[n+]1CC(=O)c1ccc2ccccc2c1 | 39.9% | – | –
32 | Cc1ccc(Nc2nc(CSc3nnc(-c4ccncc4)n3-c3ccccc3C)cs2)cc1 | – | 10 µM (active) | –
33 | O=C(c1ccc(CS(=O)Cc2ccccc2Cl)o1)N1CCN(c2ccccc2)CC1 (stereo not given) | -6.54% | – | –
34 | COc1cccc(CNCCc2c[nH]c3ccccc23)c1OCc1ccccc1F | – | 10 µM (active) | –
35 | CN(C)C(=O)CCc1ccc2c3c([nH]c2c1)[C@]1(CCC2CCCC2)[C@@H](C(=O)N2CCOCC2)C[C@H](CC(=O)NCc2ccco2)C(=O)N1CC3 | 2.15% | – | –
36 | COCOc1cccc(CN2CCC(C)(Oc3ccc(SC)cc3)C2)c1 (stereo not given) | 22% | – | –
37 | CSc1ccc(CN2CCC2(C)C(=O)Nc2ccc(C)c(O)c2)cc1 (stereo not given) | -10.1% | – | –
38 | O=C(COc1ccccc1C(=O)Nc1ccccc1)Nc1cccc(F)c1 | -27.2% | – | –
39 | Cc1ccc(NC(=O)c2cc(-c3ccccc3O)n[nH]2)cc1C | – | – | inactive
40 | O=C(CCCCCNC(=O)c1ccccc1)N/N=C/c1ccccc1 | -8.18% | – | –
41 | CC1Cc2ccccc2N1S(=O)(=O)c1ccc(Cl)nc1 (stereo not given) | – | 15.8 µM (active) | –
42 | Cc1ccc(C(=O)NC(C)C(c2cccs2)N2CCOCC2)cc1C (stereo not given) | – | – | inactive
43 | Cc1cc(C(=O)CCC(=O)NNC(=O)c2ccccc2O)c(C)s1 | -14.3% | – | –
44 | CN1CCc2cc3c(cc2[C@H]1[C@@H]1OC(=O)c2c1ccc1c2OCO1)OCO3 | -6.18% | – | –
45 | O=C(OCC#CCSc1nnc(-c2ccncc2)o1)c1sc2ccccc2c1Cl | – | – | inactive
46 | Cc1ccccc1-c1ccc(Nc2ccc(C(=O)N3CCOCC3)cc2)nn1 | – | – | inactive
47 | CCc1cccc(NC(=O)c2cc(-c3ccccc3)n[nH]2)c1 | -7.89% | – | –
48 | OC[C@@H]1CN(Cc2cccs2)C[C@H](n2cnc3c(NC4CCCC4)ncnc32)O1 | 7.65% | – | –

Row | SMILES | activity change, negative = inhibition | Potency | outcome
49 | c1ccc(C(=NNc2nc3ccccc3s2)c2ccccn2)cc1 | – | 7.08 µM (active) | –
50 | COc1cccc(/C=N/Nc2ncc(C(F)(F)F)cc2Cl)c1O | – | 11.2 µM (active) | –
51 | CC1(Oc2ccc(Cl)cc2)CCN(Cc2csc3ccccc23)C1 (stereo not given) | -6.34% | – | –
52 | COc1ccc(C(C#N)=C2C=CC(=NO)c3ccccc32)cc1 | -7.3% | – | –
53 | CC(O)(c1cccc(F)c1)c1nc(-c2ccc3c(c2)OCO3)cs1 (stereo not given) | 6.58% | – | –
54 | S=C(NCc1cccnc1)Nc1ccc(Cl)cc1Cl | – | – | inactive
55 | CCC(c1nc2ccccc2[nH]1)n1c(=O)c(-c2cccs2)nc2ccccc21 (stereo not given) | – | – | inactive
56 | CCc1nc2c(OCc3ccc(C(F)(F)F)cc3)cccn2c1N(C)C(=O)CC(C)C | -0.664% | – | –
57 | O=C1C(Sc2cccc(F)c2)=C[C@@]2(O)CC[C@@H](O)[C@]1(Sc1cccc(F)c1)[C@H]2O | – | – | inactive
58 | Cc1nccc(-c2ccc(-n3c(C)ccc3C)cc2)n1 | -13.9% | – | –
59 | CCOc1ccc(S(=O)(=O)Nc2ccc(OC)nc2)cc1 | -23.6% | – | –
60 | Cc1cc(NC(=O)CSc2nc3c(cc2C#N)CCCCC3)no1 | -10% | – | –
61 | COC(=O)C1=CN(Cc2ccc(OC)c(OC)c2)C=C(C(=O)OC)C1c1cccs1 | -12.4% | – | –
62 | CC(C)Sc1nc(N)nc2c1ncn2C1OC(CO)C(O)C1O (stereo not given) | -9.34% | – | –
63 | CC1(C(=O)Nc2cccc3c2CCCC3)CCN1C(=O)CCc1ccc(Cl)cc1Cl (stereo not given) | – | – | inactive
64 | Cc1ccc(S(=O)(=O)N2CC3C(=O)C[C@@H](c4ccccc4Cl)N(S(=O)(=O)c4ccc(C)cc4)C3CC2c2ccccc2)cc1 (stereo not given in full) | – | – | inactive
65 | Cc1ccc(C)c(S(=O)(=O)n2nc(C)c(S(=O)(=O)N3CCC(C)CC3)c2C)c1 | 7.85% | – | –
66 | O=C(Nc1ccccc1)c1ccc2c(c1)OCCCO2 | -14.5% | – | –
67 | Cc1ccccc1NC(=O)Cc1nc(COC(=O)C(C)(C)Oc2ccc(Cl)cc2)cs1 | -3.94% | – | –
68 | Cc1nc2c(OCc3ccc(Cl)cc3)cccn2c1N(C)Cc1cccs1 | 13.2% | – | –
69 | CC1(C(=O)NS(=O)(=O)c2ccccc2)CCN1C(=O)C/C=C/c1ccccc1 (stereo not given) | -13.6% | – | –
70 | O=C(COC(=O)COc1cc(Cl)c(Cl)cc1Cl)NC1CC1 | -2.27% | – | –
71 | CCc1ccc2c(c1)C1(NN=C(c3ccccc3)S1)C(=O)N2 (stereo not given) | – | 14.1 µM (active) | –
72 | COc1c(O)ccc2c1CN1CCc3cc4c(cc3C1C2)OCO4 (stereo not given) | – | 11.2 µM (active) | –

Row | SMILES | activity change, negative = inhibition | Potency | outcome
73 | CN(C)c1ccc(/C=C2\C=Cc3ccccc32)cc1Br | – | – | inactive
74 | COc1ccccc1Cc1c(-c2ccc(Cl)cc2)nc2c3ccccc3ccn12 | -7.18% | – | –
75 | CCN1CCCC1CNC(=O)c1ccc2c(c1)NC(=O)/C(=C\c1ccccc1F)S2 (stereo not given) | -6.17% | – | –
76 | O=C(NCCOc1ccccc1)N1[C@H]2CC[C@@H]1C=C(c1ccc(F)cc1OCc1ccccc1)C2 | -10.1% | – | –
77 | CSCCC(C(=O)NC(C)(C)C)n1c(-c2ccccc2)nc2ccccc21 (stereo not given) | 5.73% | – | –
78 | Cc1nn(-c2ccccc2)c(C)c1NC(=O)CCl | – | 10 µM (active) | –
79 | COc1ccc(CC2c3cc(OC)c(OC)cc3CC[N+]2(C)CCC(=O)OCCCCCOC(=O)CC[N+]2(C)CCc3cc(OC)c(OC)cc3C2Cc2ccc(OC)c(OC)c2)cc1OC (stereo not given) | – | 15.8 µM (active) | –
80 | CN(C(=O)c1cccc(NC(=O)Cc2ccc(NC(=O)C3CCN(C(=O)C4CCCCC4)CC3)cc2)c1)C1CCC1 | 0.303% | – | –
81 | C/C(=N\NC(=O)c1ccccc1C)c1ccc(N2CCOCC2)cc1 | -16% | – | –
82 | Cc1cc(C)nc(N/N=C/c2c(C)oc3ccccc23)n1 | -27.7% | – | –
83 | O=C(Nc1cc(Br)ccc1F)c1nc[nH]c1C(=O)NCc1ccccc1 | -10.4% | – | –
84 | CCCc1ccc(-c2c(C)sc(NC(=O)c3ccnn3C)c2C#N)cc1 | – | 11.2 µM (active) | –
85 | CN(C)C(=O)c1cccc(-c2cnc3c(NC=O)cc(-c4ccc(C(=O)N5CCOCC5)cc4)cn23)c1 | – | – | inactive
86 | CCN(CC)c1ccc(/C=C/c2c(C)cnc3ccc(C)cc23)cc1 | -7.34% | – | –
87 | CN1CCc2nc(SC(C(=O)O)c3ccccc3)c(C#N)c(-c3cccs3)c2C1 (stereo not given) | -13.5% | – | –
88 | CC1CCN(C2=NC(=O)/C(=C/c3ccc(O)cc3)S2)CC1 | -10.7% | – | –
89 | CC(=O)c1ccc(-c2cnc3c(NC=O)cc(-c4cccc(NS(C)(=O)=O)c4)cn23)cc1 | – | 11.2 µM (active) | –
90 | Cc1cc2ccccn2c1C(=O)c1cccc(F)c1 | – | – | inactive
91 | CCOC(=O)C1CCCN(C(=O)c2cc(-c3cccs3)oc2C)CC1 (stereo not given) | 49% | – | –
92 | Cc1ccccc1S(=O)(=O)NC(=O)C1(C)CCN1C(=O)C1(c2ccccc2)CCCC1 (stereo not given) | – | – | inactive
93 | COc1ccc(CNC(=O)C[C@H]2C[C@H](C(=O)N3CCOCC3)[C@@]3(CCC4CCCC4)c4[nH]c5ccc(Cl)cc5c4CCN3C2=O)cc1OC | -27.5% | – | –
94 | Nc1ncn(C2OC(CO)C(O)C2O)c(=O)n1 (stereo not given) | – | 10 µM (active) | –
95 | CC(C)(C)c1cc(C(=O)N/N=C/c2ccc([N+](=O)[O-])s2)n[nH]1 | – | 11.2 µM (active) | –
